Assay results published in PubChem BioAssay AID1851 (National Center for Advancing Translational Sciences (NCATS), 2009).
Screen size: about 16,000 compounds; about 2,600 (16%) were called active. Not shown: some 20% with an inconclusive outcome. Calls follow the shape of the dose curve; as a rule, active = well fitted curve in the direction sought with a large enough effect; inconclusive = small, poorly fitted or top-dose-only effect, or effect the other way; inactive = no such curve, though single readings can be large or run the other way. The list is a sample of the results.

These molecules were tested against Cytochrome P450 2D6 (Homo sapiens) (UniProt P10635) (assay: Cytochrome panel assay with activity outcomes). Settings: recombinant CYP, pro-luciferin dealkylation, luminescence, p450-cyp2d6; series mostly up to 57.1 µM.
% is scaled to controls: 0 for no effect and ±100 for the full control effect.

Sequence of Cytochrome P450 2D6 (Homo sapiens) (P10635 whole entry, looked up): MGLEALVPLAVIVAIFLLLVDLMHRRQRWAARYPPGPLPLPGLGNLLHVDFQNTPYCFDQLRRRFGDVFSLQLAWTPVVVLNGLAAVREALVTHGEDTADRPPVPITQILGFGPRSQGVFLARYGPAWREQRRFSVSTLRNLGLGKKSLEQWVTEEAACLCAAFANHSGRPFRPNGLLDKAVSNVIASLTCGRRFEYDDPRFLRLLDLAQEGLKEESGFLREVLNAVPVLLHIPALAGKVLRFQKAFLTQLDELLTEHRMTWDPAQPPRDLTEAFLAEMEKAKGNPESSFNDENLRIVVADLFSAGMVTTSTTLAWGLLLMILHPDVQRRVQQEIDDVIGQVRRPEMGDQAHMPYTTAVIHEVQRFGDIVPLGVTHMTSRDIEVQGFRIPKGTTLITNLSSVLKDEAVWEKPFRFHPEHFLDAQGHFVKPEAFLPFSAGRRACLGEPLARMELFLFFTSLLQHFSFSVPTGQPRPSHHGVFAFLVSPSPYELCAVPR

SMILES	AC50	activity, negative = inhibition
CC1=NC(C)(C)Cc2ccccc21	14.1 µM (active)	
Cc1cccc(CNc2ncncc2-c2ccc3c(c2)OCO3)c1	6.31 µM (active)	
CC(C)Oc1ccc(CSC(=N)N)cc1	14.1 µM (active)	
c1ccc(C(c2ccccc2)N2CC[C@@]3(CCCNC3)C2)cc1	15.8 µM (active)	
c1csc(CNc2ncncc2-c2ccoc2)c1	15.8 µM (active)	
CCCC[S@@](=N)(=O)CC[C@@H](N)C(=O)O	inactive	
CC(C)Cn1cnc2c(SCc3ccccn3)nc(N)nc21		6.1% [at 11.4 µM] (inactive)
CC(C)=CCC/C(C)=C/CO/N=C1/C[C@@H](O)[C@@H](O)[C@@H]2[C@H]3C(=O)N(c4ccc(F)cc4F)C(=O)[C@@H]3CC[C@H]12		6.74% [at 11.4 µM] (inactive)
CN(C)c1ccc(-c2cncnc2Nc2ccc(F)cc2)cc1	25.1 µM (active)	
O=C(O)CCSC1=NCCN1		15.4% [at 11.4 µM] (inactive)
Cn1c(=O)c(-c2ccc(F)cc2)nc2cnc(N3CCOCC3)nc21	inactive	
FC(F)(F)c1nnc(-c2ccccc2)nc1Sc1ccccc1	inactive	
Cc1noc(C)c1C(=O)N1CCC2(CCCN(Cc3nccs3)C2)CC1	inactive	
O=C(c1cnccn1)N1CCC[C@@]2(CCN(c3ccccn3)C2)C1	inactive	
C/C(=N\NC(=O)c1cccc(Br)c1)c1ccc(Br)cc1	inactive	
Cc1nc(N/N=C/c2ccccc2)nc(N(C)c2ccccc2)c1[N+](=O)[O-]	inactive	
O=S(=O)(c1cccc(-c2nnc(-c3ccc(Br)cc3)o2)c1)N1CCCCCC1	inactive	
Nc1nnc(SCCOc2cccc(Br)c2)s1	11.2 µM (active)	
Brc1ccc(-c2csc(N3CCC(c4ccccc4)C3)n2)cc1 (configuration not stated)	inactive	
CN1CCN(NC(=O)c2ccccc2F)CC1	inactive	
Cc1ccc(OCC(=O)NNC(=O)c2cccnc2)cc1	inactive	

SMILES	AC50	activity, negative = inhibition
C[C@@H](CCCCC(=O)Nc1ccc(C(F)(F)F)cc1)NCCc1cnc[nH]1	5.01 µM (active)	
COc1c(NC(C)=O)c2ccccc2c2ccccc12		-0.0075% [at 11.4 µM] (inactive)
COc1ccccc1CNc1ncnc2ccc(-c3cccnc3)cc12	5.01 µM (active)	
N#Cc1ccc(CN2CCCC3(CCN(C(=O)c4ccncc4)CC3)C2)cc1	inactive	
O=c1c2c(-c3ccc(Cl)cc3)csc2nc2n1CCC2	inactive	
CC(C)(C)N1C(=O)[C@@H]2[C@H]3C(=CC[C@H]2C1=O)C(=O)[C@H]1O[C@H]1[C@H]3O		11.6% [at 11.4 µM] (inactive)
COc1ccc(Oc2ncc3nc(CCc4ccccc4)c(=O)n(C)c3n2)cc1	inactive	
CCOC(=O)C1=C(CSc2nc(-c3ccccc3)ccc2C#N)OC(N)=C(C#N)C1c1ccc(OC)cc1 (configuration not stated)	inactive	
O=C(COc1ccccc1Cl)Nc1cc(Cl)ccc1Oc1ccccc1	inactive	
COc1cc(/C=N/O)cc(Br)c1OCc1cccc(Cl)c1	inactive	
CC(=O)N1CCC2(CC1)CN(c1ccccn1)C2	inactive	
C[N+](C)(C)c1ccc([C@H](N)C(=O)O)cc1		6.78% [at 11.4 µM] (inactive)
Cc1ccc(S(=O)(=O)N/N=C/c2cccn2-c2ccc(Cl)cc2)cc1	inactive	
c1ccc(CNc2ccnc(-c3ccoc3)n2)cc1	20 µM (active)	
CCN1CNC(=S)N(c2cc(C)ccc2C)C1	inactive	
Cc1ncc2c(c1O)COP(=O)(O)OC2	1 µM (active)	
COc1ccc(N2CC(C(=O)OCC(=O)c3cccc(OC)c3)CC2=O)cc1 (configuration not stated)	inactive	
O=C(O)NCc1ccccc1 (tested in a mixture with another compound)	3.98 µM (active)	
CC(C)=CC(=O)OCC(=O)Nc1ncc(Cl)c(C)c1Cl	inactive	
Cc1ccccc1C(C(=O)NCc1ccccc1)N(Cc1ccco1)C(=O)c1ccccn1 (configuration not stated)	inactive	
O=C(Nc1ccc2c(c1)OCCO2)c1cc2sccc2n1Cc1ccccc1	7.94 µM (active)	

SMILES	AC50	activity, negative = inhibition
CCCCn1c(SCc2c(C)noc2C)nc2cc(S(N)(=O)=O)ccc21	inactive	
CCOc1cccc(/C(O)=C2/C(=O)C(=O)N(Cc3ccco3)C2c2ccncc2)c1 (configuration not stated)	inactive	
O=C(Cc1ccccc1)NC(NCCc1ccccc1)C(Cl)(Cl)Cl (configuration not stated)	14.1 µM (active)	
Cc1ccc(S(=O)(=O)N2CCN(S(C)(=O)=O)C2)cc1	inactive	
N#Cc1c[nH]n2c(=O)c3c(nc12)CCCC3	inactive	
CCNc1ncc2nc(-c3cc(F)cc(F)c3)c(=O)n(CCC#N)c2n1	0.0631 µM (active)	
COc1ccc(CCNC(=O)Cn2c(=O)oc3ccccc32)cc1OC	inactive	
O=C(Cc1ccccc1)Nc1nc(=O)c2ccccc2s1	inactive	
O=C(O)Cc1c(O)ccc2ccccc12		2.9% [at 11.4 µM] (inactive)
COc1ccc(OCc2nnc(SCC(=O)O)n2N)cc1	inactive	
Cc1nc(NC(=O)c2ccccc2)sc1-c1csc(Nc2ccc(Cl)cc2)n1	inactive	
Cc1ccc(C(=O)Nc2cccc(-c3cnc4ccccc4n3)c2)cc1	inactive	
COc1ccc(-n2c(=O)c(-c3ccc(F)cc3)nc3cnc(OC)nc32)cc1	inactive	
C/C(CC(=O)NC1CCCC1)=N\NC(=O)Cc1cccs1	inactive	
CCOC(=O)CCN1C(=O)[C@H]2[C@H]3[C@H](O)[C@H](O)C/C(=N/OC[C@@H](O)COCc4ccco4)[C@H]3CC[C@@H]2C1=O		8.09% [at 11.4 µM] (inactive)
COCCCNC(=O)Cn1nc(-c2ccccc2OC)ccc1=O	inactive	
CSc1nc(C)c(CCOC(=O)c2cccc(C)c2)c(=O)[nH]1	inactive	
Cc1cccc(N/C(=N\S(=O)(=O)c2ccccc2)C(F)(F)F)c1	inactive	
Cc1cccc(-c2nnc(SCc3ccccc3)o2)c1	inactive	
COc1ccccc1CNc1ccnc(-c2ccccc2Cl)n1	12.6 µM (active)	
